This note sets out measurements from the supplement of paper PMC6555819.

In the assay the test system is RARg homodimer (NR concentration 270 nM). Put plainly: PBM binding z-score (relative to random genomic background probes); higher = stronger binding; sequences stand for … in GC…GCGATTGACAGCGTAGAATGAAGG
In a few lines:
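Custom Agilent 4×180K protein-binding microarrays carried double-stranded probes, each with a 34-nt variable region. These regions held direct-repeat seeds, single-nucleotide variants, half-site ablations and random human genomic background sequences. Ligand-free nuclear receptor dimers were incubated on the arrays for 1 h, antibodies against each partner (one per run) detected binding, and scanned fluorescence was regression-normalized. Binding z-scores take the random background probes as reference.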
On to CAAACTAGGTCACCGGAAGGTCAAAGACCGCATG, for which the PBM binding z-score amounted to 7.5. The result for CATACAGGGTCAGCTAGACCAGAGTAGGGACGGC reads 4.93; that for TCTAGTTGGTCACAGAGGTCACACACGACGGGTA, 5.57. The same measure for CCTAATGGGCCAAAGGTCATTGATTCCAATGCTC: 5.06. On to TAGCCTAGGTCATTGGGCCAGGATAGTACGCATC, for which the PBM binding z-score is 4.56. Take TCTAGCAGGCCAGAGGCTCACTCAAGAGGTACGG: the PBM binding z-score was -0.695. As to AGATGTAGGTTACATCCGGGTCATTCAGGCTATG, the PBM binding z-score is 2.14.

GCTATTAGTTGAAAGGGCAGCCGAATGATTCTCG came in with a PBM binding z-score of 0.863. The same measure for TAGCCTAGGTCATTTAGGGGCCAGTATAGAAAGC: 4.36. The same measure for CCAGACAGGTGAAGGGTAACTCAGTCTGGTACGC: 0.626. The result for ATCGAAAGGTCGTGAGGCGAGTATACAGAAAGGC reads 3.91. Take CGTGCAAGGTCATAGGAGGTCAGTGAAGACAGAT: the PBM binding z-score turned out to be 7.51.

In the case of TCATATAGGTAAAGGTGTAAGTCGAACGATATGA, the PBM binding z-score amounted to 0.406.

As to TCTTTTAGATCAATAGAGGTTAAGAAAGTGCGCT, the PBM binding z-score is 1.09. The result for ATCTCTAGGTAAAGATAGTCCAGTGAATGCAAAT reads 0.658.

Sequence TCAAGTAGGTTAGTCGGGGCATTCAGCCAACATA had a PBM binding z-score of 0.362. In turn, ATATGTAGGTTAAGGGTCAGTCAGGTTGGTTCGC showed a PBM binding z-score of 3.14. As to CCTTACGGGTCACTCCAGGATATAGCATCGGAGT, the PBM binding z-score is 3.98.
